MARV entry inh: inhibitors of Marburg virus binding or cell entry | Potency, µM (series often up to 37.8 µM), for the others: at the top dose activity change, negative = inhibition, usual class: inhibitors | 300,000 compounds, 1.8% hits | Marburg virus pseudotyped entry inhibition, cell reporter; calls by dose curve; tested in HEK293 cells; further: potency means the concentration at half of the fitted maximal effect
LASV entry inh: Lassa virus entry inhibition; Lassa virus pseudotype entry inhibition, cell reporter; Potency, µM (series often up to 37.9 µM), for the others: at the top dose activity change, negative = inhibition, actives largely listed as inhibitors; 300,000 compounds, 1.2% hits; AID 540256; calls by dose curve; tested in HEK293 cells; further: potency means the concentration at half of the fitted maximal effect; nearly all actives have a fitted effect of over 50% in size
FMDV antiviral: antivirals against foot and mouth disease virus | FMDV antiviral cell-based qHTS | Potency, µM (highest dose often 57.9 µM), for inactives: top-dose activity change, negative = inhibition, most hits filed as inhibitors | 410,000 compounds, 1.2% hits | AID 1159524; calls by dose curve; tested in HEK293T cells; further: read-out not given here; potency means the concentration at half of the fitted maximal effect; nearly all actives have a fitted effect of over 45% in size
HCMV antiviral: blocks human cytomegalovirus replication | 410,000 compounds, 4.5% hits | activity change, negative = inhibition, % at 57.5 µM | HFF cells, HCMV-luciferase reporter, 72 h; stronger effect = lower value; in the data active means activity change below about -60%; inconclusive means no clear call, values can overlap the other calls; inactive means above about -39%
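Compounds were evaluated in HFFs infected with an HCMV luciferase reporter virus (MOI 1 PFU/cell). Luciferase in lysates collected 72 h post infection served as the replication measure.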
HCV inh: HCV inhibition. Potency, µM (doses to about 41.8 µM), without a hit: at the top dose activity change, negative = inhibition, actives largely listed as inhibitors. 340,000 compounds, 3.4% hits. Huh7.5.1 HCVcc-Cre infection, luciferase reporter, 44 h. AID 651820; active means well fitted inhibition curve with a large enough effect; inconclusive means small, poorly fitted or top-dose-only effect, or another doubt; inactive means no such curve, though single readings can be large or run the other way; further: potency means the concentration at half of the fitted maximal effect
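HCVcc-Cre virus at an moi near 0.5 was added right after compound to cells cultured 4 h from seeding (1,000 cells/well). Luciferase activity was determined 44 h later, 15 min after substrate addition at RT.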
An asterisk follows results filed as active; [ ] = remark or other dose. This is a sample that favours compounds with a hit; in the whole collection about 7.9% have one here. On the % scale 0 is the no-effect control and ±100 the full control effect.

For CCOc1ccc(-c2cc(C(=O)NCCCOC)c3c(-c4ccc(CC)cc4)[nH]nc3n2)cc1 the results were LASV entry inh -5%[46.1 µM], FMDV antiviral 9% and HCMV antiviral -21.
`C=Cc1cccc(NC(=O)c2ccc(NC(=O)c3ccco3)cc2)c1` gave FMDV antiviral -5%, HCMV antiviral inconclusive and HCV inh 11µM*.
CN(C)S(=O)(=O)c1ccc(Cl)c(NC(=O)CN2CCCCCC2)c1 was read as MARV entry inh -13%[46.1 µM], LASV entry inh -8%, FMDV antiviral -17%, HCMV antiviral inconclusive and HCV inh -17%.
`O=C(OC1CNC(C#Cc2cc3ncnc(Nc4ccc5c(cnn5Cc5ccccc5)c4)c3s2)C1)N1CCOCC1` (stereo not drawn) gave LASV entry inh 1.3µM*.
CCc1c(C)sc2c1CCN(Cc1ccc(C#N)cc1)C2c1ccccc1 (stereo not drawn) was read as LASV entry inh inconclusive, FMDV antiviral -13% and HCMV antiviral -24.
Screening Cc1ccc(NC(=O)CCSc2nc(-c3ccco3)cc(C(F)(F)F)n2)cc1F returned MARV entry inh inconclusive, LASV entry inh -5%[46.1 µM], FMDV antiviral -25% and HCMV antiviral -29.
Screening CCc1ccc(C(O)(CC(C)C)C(CN2CCOCC2)c2ccccc2)cc1 (stereo not drawn) returned FMDV antiviral inconclusive, HCMV antiviral -90* and HCV inh inconclusive.
For CCCn1c(SCC(=O)c2cc(C)n(-c3ccc4c(c3)OCO4)c2C)n[nH]c1=O the results were MARV entry inh inconclusive, LASV entry inh inconclusive, FMDV antiviral inconclusive, HCMV antiviral -26 and HCV inh inconclusive.
COc1ccc(/C=C2\CCCC3C2=NN(C(=O)CSc2ncn[nH]2)C3c2ccc(OC)cc2)cc1 (stereo not drawn) was read as MARV entry inh inconclusive, LASV entry inh inconclusive, FMDV antiviral -30%, HCMV antiviral -23 and HCV inh 13µM*.
Screening CC(=O)N(CN1C(=O)CCC1=O)c1ccc(Cl)c(Cl)c1 returned FMDV antiviral 11µM*, HCMV antiviral -66* and HCV inh 8%.
`COc1ccccc1-c1ncn(Cc2cccc(-c3ccccc3)c2)c1CC(C)C` gave FMDV antiviral 28µM* and HCMV antiviral inconclusive.
For CN(C)c1ccc2c(c1)OC(N)=C(C#N)C2c1cccc(F)c1 (stereo not drawn) the results were MARV entry inh 2.1µM*, LASV entry inh inconclusive, FMDV antiviral inconclusive and HCV inh inconclusive.
For CCOC(=O)c1ccc(N2C(=O)c3n[nH]c(-c4ccco4)c3C2c2ccc(OCC)cc2)cc1 (stereo not drawn) the results were MARV entry inh 11µM*, LASV entry inh inconclusive, FMDV antiviral inconclusive and HCMV antiviral -88*.
Cc1cccc(C(=O)Nc2cc3c(cc2N2CCCCC2)n(C)c(=O)n3C)c1 was read as MARV entry inh 6%[46.1 µM], LASV entry inh 13%[46.1 µM], FMDV antiviral 0% and HCMV antiviral 19.
Oc1ccc(/C(Cc2ccccn2)=N\Nc2ccccc2)c(O)c1 was read as MARV entry inh 8.9µM*, LASV entry inh inconclusive, FMDV antiviral inconclusive, HCMV antiviral -26 and HCV inh -17%.
Cc1nn(-c2ccccc2)c2c1C(c1ccc(O)c(O)c1)N1C(=N2)C(Nc2ccccc2)=Nc2ccccc21 (stereo not drawn) was read as MARV entry inh 9%, LASV entry inh 4%, FMDV antiviral -9%, HCMV antiviral -1 and HCV inh 19%.
Screening CC(C)(C)c1ccc(C(=O)c2c[nH]c(C(=O)NCc3cccnc3)c2)cc1 returned MARV entry inh inconclusive, LASV entry inh 3%, FMDV antiviral 0%, HCMV antiviral -7 and HCV inh -5%.
For CCOC(=O)C(C)NC(=O)C1CCN(c2ncnc3c2nc2n3CCCCC2)CC1 (stereo not drawn) the results were LASV entry inh 15%[46.1 µM], FMDV antiviral 8% and HCMV antiviral -85*.
O=C(CCl)N1c2ccccc2CCc2ccccc21 was read as HCMV antiviral -102*.
Cc1cc(-c2ccccc2)nc2cc(C(=O)Nc3cc(C(F)(F)F)ccc3Cl)nn12 was read as LASV entry inh -1%[46.1 µM], FMDV antiviral -16% and HCMV antiviral -30.
Screening O=C(NCCN1CCN(c2ccccc2)CC1)c1cccn2c(=O)c3ccccc3nc12 returned MARV entry inh 0%, LASV entry inh 3%, FMDV antiviral inconclusive, HCMV antiviral -34 and HCV inh inconclusive.
COc1ccc(CCNC(=O)c2ccccc2NC(=O)C2=C(C)OCCS2)c(OC)c1 was read as FMDV antiviral -4%, HCMV antiviral -7 and HCV inh 10µM*.
Screening CCOC(=O)c1nn(-c2ccc(C)cc2)c(C)c1C(C)=O returned MARV entry inh -6%[46.1 µM], LASV entry inh -7%, FMDV antiviral 8%, HCMV antiviral 51 and HCV inh -24%.
S=C(NCCc1ccc(Cl)cc1)NC1CC1 was read as FMDV antiviral 26%, HCMV antiviral -75* and HCV inh 11%.
Cc1ccc(Cn2cnc3c(cnn3C(C)(C)C)c2=O)cc1 was read as FMDV antiviral 25µM*, HCMV antiviral inconclusive and HCV inh 11µM*.
For C=CCN1C(=O)C2(CC(C)=C[C@@H](C)O2)c2c(Br)cccc21 (stereo partly drawn) the results were MARV entry inh 26%[14.2 µM].
For Cc1cc(C)nc(-n2nc(C)c3c2N(Cc2ccccc2F)C(=O)CC3c2ccc(Cl)cc2)n1 (stereo not drawn) the results were MARV entry inh inconclusive, LASV entry inh 3%[46.1 µM], FMDV antiviral -5% and HCMV antiviral -28.
Screening Cc1ccc(C(=O)NCC(C)(C)N2CCOCC2)s1 returned MARV entry inh 9%, LASV entry inh -2%, FMDV antiviral 9%, HCMV antiviral 54 and HCV inh 21%.
O=C(CN1Cc2ccccc2OC(c2ccccc2F)C1)NC(c1ccccn1)C(F)(F)F (stereo not drawn) was read as FMDV antiviral -18%.
For Cc1cccc(N2CCN(S(=O)(=O)c3ccc(-c4ccc(=O)[nH]n4)o3)CC2)c1C the results were FMDV antiviral -4%, HCMV antiviral -63* and HCV inh -3%.
For CCN(CC)CCN1c2ccccc2Sc2ccc3ccccc3c21 the results were MARV entry inh 10µM*, LASV entry inh 11%[46.1 µM], FMDV antiviral -16%, HCMV antiviral inconclusive and HCV inh inconclusive.
